About 7,900 targets were measured; listed, in parts, are those with a hit and a random draw of the rest. About 0.6% of all pairs of compound and target were hits.
Legend:
Experiment in all cases: log2 fold change, soluble protein after heating vs DMSO (PISA); higher = thermal stabilisation; K562 cells, 10 uM, 30 min; active = over 0.2 and 3.5 SD of the protein, either way, in both replicates (recomputed)
[1] = molecular target: ZEB2 (UniProt O60315)
Method in brief: (§1)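 Aliquots of K562 cells (2×10^6 cells/mL) treated with 10 μM compound for 30 min were heated for 3 min over 48°C-58°C. After pooling and extraction in PBS with 0.5% NP-40 at 4°C, soluble protein from a 21,000xg, 90 min spin was quantified by TMTpro 16plex LC-MS/MS with channel sums equalised. Thermal stability is expressed against control samples, from duplicates, as a log2 fold change.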

[2] = molecular target: ZER1 (UniProt Q7Z7L7)
ZER1, sequence (Q7Z7L7 whole entry, looked up): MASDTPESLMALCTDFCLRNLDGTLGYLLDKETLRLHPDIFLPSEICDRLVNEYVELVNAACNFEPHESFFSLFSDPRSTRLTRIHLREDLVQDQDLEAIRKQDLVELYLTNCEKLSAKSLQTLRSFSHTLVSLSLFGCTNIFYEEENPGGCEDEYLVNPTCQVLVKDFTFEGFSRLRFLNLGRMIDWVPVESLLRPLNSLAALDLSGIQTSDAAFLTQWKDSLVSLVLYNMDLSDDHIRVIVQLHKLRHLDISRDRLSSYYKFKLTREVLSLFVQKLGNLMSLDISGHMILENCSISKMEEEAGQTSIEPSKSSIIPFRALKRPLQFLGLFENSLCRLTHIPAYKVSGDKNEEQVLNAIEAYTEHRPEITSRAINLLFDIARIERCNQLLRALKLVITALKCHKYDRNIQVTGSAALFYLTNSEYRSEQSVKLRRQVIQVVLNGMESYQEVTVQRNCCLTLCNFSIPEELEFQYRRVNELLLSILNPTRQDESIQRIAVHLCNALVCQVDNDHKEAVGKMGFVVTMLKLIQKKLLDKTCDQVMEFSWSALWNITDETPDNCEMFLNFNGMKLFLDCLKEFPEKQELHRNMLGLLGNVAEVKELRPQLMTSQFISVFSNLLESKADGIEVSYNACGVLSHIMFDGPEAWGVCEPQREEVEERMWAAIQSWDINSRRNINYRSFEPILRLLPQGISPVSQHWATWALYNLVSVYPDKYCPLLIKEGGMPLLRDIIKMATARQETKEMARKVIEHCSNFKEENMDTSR
Method in brief: as §1

[3] = molecular target: ZFAND5 (UniProt O76080)
ZFAND5, sequence (O76080 whole entry, looked up): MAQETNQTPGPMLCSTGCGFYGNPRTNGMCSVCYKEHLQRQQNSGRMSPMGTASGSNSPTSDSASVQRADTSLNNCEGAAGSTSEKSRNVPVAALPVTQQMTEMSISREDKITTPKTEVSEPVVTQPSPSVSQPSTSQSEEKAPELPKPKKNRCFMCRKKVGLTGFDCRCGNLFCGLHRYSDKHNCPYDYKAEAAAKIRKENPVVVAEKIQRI
Method in brief: as §1

[4] = molecular target: ZFAND6 (UniProt Q6FIF0)
ZFAND6, sequence (Q6FIF0 whole entry, looked up): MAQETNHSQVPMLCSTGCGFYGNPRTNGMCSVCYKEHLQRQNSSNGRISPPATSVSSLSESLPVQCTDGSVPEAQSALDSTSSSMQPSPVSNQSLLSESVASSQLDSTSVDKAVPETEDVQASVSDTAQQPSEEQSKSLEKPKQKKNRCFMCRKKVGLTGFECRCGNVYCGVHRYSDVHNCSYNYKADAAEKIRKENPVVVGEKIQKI
Method in brief: as §1

[5] = molecular target: ZFP91 (UniProt Q96JP5)
Method in brief: as §1

[6] = molecular target: ZFPL1 (UniProt O95159)
Method in brief: as §1

[7] = molecular target: ZMAT2 (UniProt Q96NC0)
ZMAT2, sequence (Q96NC0 whole entry, looked up): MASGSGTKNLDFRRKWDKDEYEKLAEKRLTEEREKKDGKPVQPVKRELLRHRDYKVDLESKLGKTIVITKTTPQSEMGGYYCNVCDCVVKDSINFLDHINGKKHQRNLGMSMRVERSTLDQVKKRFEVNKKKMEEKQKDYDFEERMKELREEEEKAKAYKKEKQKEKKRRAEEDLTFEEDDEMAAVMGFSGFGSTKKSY
Method in brief: as §1

[8] = molecular target: ZMYM1 (UniProt Q5SVZ6)
Method in brief: as §1

[9] = molecular target: ZMYM3 (UniProt Q14202)
Method in brief: as §1

[10] = molecular target: ZNF143 (UniProt P52747)
ZNF143, sequence (P52747 whole entry, looked up): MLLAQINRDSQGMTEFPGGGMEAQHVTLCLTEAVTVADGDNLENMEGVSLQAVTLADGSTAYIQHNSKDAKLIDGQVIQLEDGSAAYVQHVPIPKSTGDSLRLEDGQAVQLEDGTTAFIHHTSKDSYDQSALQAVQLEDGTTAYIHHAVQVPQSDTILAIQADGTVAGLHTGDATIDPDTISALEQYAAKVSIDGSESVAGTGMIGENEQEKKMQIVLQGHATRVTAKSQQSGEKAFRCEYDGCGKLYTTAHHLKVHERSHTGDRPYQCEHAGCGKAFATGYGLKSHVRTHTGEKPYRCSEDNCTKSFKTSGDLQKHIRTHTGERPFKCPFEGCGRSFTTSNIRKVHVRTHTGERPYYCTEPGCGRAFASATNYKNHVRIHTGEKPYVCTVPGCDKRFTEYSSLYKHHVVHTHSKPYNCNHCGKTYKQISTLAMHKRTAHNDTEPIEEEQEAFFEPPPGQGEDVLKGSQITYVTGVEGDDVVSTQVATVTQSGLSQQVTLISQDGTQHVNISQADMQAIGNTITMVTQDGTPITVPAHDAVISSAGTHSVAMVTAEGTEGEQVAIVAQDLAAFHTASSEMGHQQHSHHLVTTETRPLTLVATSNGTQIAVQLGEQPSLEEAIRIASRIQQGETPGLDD
Method in brief: as §1

[11] = molecular target: ZNF217 (UniProt O75362)
Method in brief: as §1

[12] = molecular target: ZNF239 (UniProt Q16600)
ZNF239, sequence (Q16600 whole entry, looked up): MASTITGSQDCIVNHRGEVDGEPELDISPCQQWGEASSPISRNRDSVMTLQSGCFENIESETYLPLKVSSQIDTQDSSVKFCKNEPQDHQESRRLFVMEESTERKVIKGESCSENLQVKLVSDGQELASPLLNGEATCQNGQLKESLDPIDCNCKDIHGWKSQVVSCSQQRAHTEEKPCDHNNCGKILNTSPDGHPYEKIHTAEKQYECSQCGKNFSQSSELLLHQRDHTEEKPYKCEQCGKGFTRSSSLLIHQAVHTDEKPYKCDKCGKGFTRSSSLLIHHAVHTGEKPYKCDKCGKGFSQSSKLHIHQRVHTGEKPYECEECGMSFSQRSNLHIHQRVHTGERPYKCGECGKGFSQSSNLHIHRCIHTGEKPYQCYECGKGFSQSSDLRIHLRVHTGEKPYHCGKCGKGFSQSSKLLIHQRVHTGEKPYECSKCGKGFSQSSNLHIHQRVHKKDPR
Method in brief: as §1

[13] = molecular target: ZNF277 (UniProt Q9NRM2)
Method in brief: as §1

[14] = molecular target: ZNF511 isoform 1 (UniProt Q8NB15)
Method in brief: as §1

[15] = molecular target: ZNF512 (UniProt Q96ME7)
ZNF512, sequence (Q96ME7 whole entry, looked up): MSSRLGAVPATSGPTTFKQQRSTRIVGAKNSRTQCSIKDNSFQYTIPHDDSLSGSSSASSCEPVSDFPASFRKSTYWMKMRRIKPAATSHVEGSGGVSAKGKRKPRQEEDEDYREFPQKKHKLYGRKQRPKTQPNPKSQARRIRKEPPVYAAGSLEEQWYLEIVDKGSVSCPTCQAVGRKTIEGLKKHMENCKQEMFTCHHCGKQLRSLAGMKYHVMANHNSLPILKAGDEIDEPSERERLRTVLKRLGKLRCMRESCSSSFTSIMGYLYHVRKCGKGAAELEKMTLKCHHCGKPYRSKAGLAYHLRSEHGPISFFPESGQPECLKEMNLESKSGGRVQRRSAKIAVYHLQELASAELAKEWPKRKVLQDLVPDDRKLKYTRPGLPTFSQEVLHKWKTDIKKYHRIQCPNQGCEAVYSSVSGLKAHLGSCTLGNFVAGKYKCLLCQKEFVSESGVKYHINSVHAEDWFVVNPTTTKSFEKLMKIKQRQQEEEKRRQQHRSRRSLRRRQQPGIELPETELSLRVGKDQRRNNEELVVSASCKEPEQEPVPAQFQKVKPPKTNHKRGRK
Method in brief: as §1

[16] = molecular target: ZNF579 (UniProt Q8NAF0)
Method in brief: as §1

[17] = molecular target: ZNF609 (UniProt O15014)
ZNF609, sequence (O15014 whole entry, looked up): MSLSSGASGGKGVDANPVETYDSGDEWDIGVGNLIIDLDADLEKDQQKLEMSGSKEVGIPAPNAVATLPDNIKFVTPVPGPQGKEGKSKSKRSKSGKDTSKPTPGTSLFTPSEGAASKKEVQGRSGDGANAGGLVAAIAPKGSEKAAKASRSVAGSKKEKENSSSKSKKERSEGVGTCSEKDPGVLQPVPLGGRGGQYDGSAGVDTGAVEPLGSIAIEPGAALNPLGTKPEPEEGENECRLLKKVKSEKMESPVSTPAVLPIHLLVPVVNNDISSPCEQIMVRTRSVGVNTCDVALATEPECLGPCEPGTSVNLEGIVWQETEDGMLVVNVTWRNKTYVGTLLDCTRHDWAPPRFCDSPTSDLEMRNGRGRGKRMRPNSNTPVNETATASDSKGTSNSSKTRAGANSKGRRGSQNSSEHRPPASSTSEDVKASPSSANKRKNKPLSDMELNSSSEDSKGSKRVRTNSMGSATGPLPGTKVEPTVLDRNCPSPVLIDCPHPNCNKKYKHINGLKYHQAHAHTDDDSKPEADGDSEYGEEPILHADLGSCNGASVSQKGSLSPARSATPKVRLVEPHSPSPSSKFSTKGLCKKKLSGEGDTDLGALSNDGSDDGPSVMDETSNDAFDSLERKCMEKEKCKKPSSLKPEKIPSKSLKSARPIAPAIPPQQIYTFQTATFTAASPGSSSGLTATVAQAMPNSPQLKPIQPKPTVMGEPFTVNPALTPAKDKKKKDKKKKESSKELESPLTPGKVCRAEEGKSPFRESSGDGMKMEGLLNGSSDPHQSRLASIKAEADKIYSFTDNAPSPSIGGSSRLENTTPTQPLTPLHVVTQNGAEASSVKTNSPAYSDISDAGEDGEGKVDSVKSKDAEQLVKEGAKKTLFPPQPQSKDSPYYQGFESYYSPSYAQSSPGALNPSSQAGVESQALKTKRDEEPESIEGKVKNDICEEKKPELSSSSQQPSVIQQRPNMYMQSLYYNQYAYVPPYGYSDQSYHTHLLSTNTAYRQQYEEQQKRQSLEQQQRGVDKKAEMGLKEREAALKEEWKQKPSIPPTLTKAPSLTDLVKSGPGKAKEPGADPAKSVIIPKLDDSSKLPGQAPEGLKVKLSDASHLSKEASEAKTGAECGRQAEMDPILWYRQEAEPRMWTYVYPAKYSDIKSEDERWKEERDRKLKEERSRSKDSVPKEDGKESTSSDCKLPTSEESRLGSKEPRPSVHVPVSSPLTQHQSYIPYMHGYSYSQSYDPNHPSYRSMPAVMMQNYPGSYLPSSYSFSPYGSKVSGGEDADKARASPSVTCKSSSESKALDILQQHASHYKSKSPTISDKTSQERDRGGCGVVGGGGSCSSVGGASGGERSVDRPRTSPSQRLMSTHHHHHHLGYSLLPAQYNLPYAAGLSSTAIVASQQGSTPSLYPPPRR
Method in brief: as §1

[18] = molecular target: ZNF622 (UniProt Q969S3)
Method in brief: as §1

[19] = molecular target: ZRANB2 (UniProt O95218)
ZRANB2, sequence (O95218 whole entry, looked up): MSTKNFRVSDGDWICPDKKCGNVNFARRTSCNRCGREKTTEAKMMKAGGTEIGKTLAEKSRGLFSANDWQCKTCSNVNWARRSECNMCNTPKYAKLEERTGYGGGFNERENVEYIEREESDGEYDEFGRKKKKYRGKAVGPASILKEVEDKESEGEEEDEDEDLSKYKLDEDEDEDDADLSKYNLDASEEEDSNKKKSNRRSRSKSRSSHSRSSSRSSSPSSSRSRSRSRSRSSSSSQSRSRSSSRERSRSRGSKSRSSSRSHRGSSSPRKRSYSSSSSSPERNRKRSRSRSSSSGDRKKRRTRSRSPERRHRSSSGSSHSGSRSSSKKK
Method in brief: as §1

[20] = molecular target: ZNF580 (UniProt Q9UK33)
ZNF580, sequence (Q9UK33 whole entry, looked up): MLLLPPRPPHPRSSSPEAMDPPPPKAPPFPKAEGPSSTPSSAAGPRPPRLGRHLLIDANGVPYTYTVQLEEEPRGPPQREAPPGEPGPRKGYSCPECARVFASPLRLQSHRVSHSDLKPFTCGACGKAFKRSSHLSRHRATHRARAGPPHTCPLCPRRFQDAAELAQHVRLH
Method in brief: as §1

Measured: log2 fold change

C[C@@H]1COCCN1c1cc(C2(S(C)(=O)=O)CC2)nc(-c2cccc3[nH]ccc23)n1
inactive: [1] 0.001 | [2] 0.107 | [3] 0.041 | [4] 0.127 | [5] -0.124 | [6] -0.056 | [7] -0.022 | [8] 0.029 | [9] -0.058 | [10] -0.018 | [11] -0.099 | [12] -0.065 | [13] -0.566 | [14] 0.105 | [15] 0.007 | [16] -0.114 | [17] -0.064 | [18] 0.067 | [19] 0.001

O=C1NC(=O)C(c2cnc3ccccn23)=C1c1cn2c3c(cc(F)cc13)CN(C(=O)N1CCCCC1)CC2
active: [17] -0.571
inactive: [1] 0.116 | [2] -0.198 | [3] -0.157 | [4] -0.013 | [5] 0.073 | [6] -0.003 | [7] 0.012 | [8] 0.045 | [9] 0.003 | [10] -0.042 | [11] -0.102 | [12] 0.082 | [13] 0.124 | [14] -0.095 | [15] -0.023 | [16] 0.038 | [18] 0.043 | [19] 0.12

CS(=O)(=O)CCNCc1ccc(-c2ccc3ncnc(Nc4ccc(OCc5cccc(F)c5)c(Cl)c4)c3c2)o1 [lapatinib]
inactive: [1] 0.019 | [2] -0.057 | [3] 0.038 | [4] -0.106 | [5] 0.173 | [6] -0.035 | [7] 0.016 | [8] 0.082 | [9] 0.007 | [10] -0.011 | [11] 0.018 | [12] -0.095 | [13] 0 | [14] -0.085 | [16] 0.05 | [20] -0.025 | [17] 0.09 | [18] 0 | [19] 0.018

Cc1ncc(-c2ccnc(Nc3ccc(S(C)(=O)=O)cc3)n2)n1C(C)C
inactive: [1] -0.05 | [2] 0.058 | [3] -0.099 | [4] -0.031 | [5] -0.035 | [6] -0.01 | [7] -0.027 | [8] -0.033 | [9] -0.009 | [10] 0.074 | [11] -0.046 | [12] 0.275 | [13] 0.017 | [14] 0.015 | [15] -0.072 | [16] -0.054 | [17] -0.102 | [18] 0.013 | [19] -0.027

CCCS(=O)(=O)Nc1ccc(F)c(C(=O)c2c[nH]c3ncc(-c4ccc(Cl)cc4)cc23)c1F [vemurafenib]
inactive: [1] 0.256 | [2] -0.033 | [3] -0.106 | [4] -0.024 | [5] -0.071 | [6] 0.021 | [7] -0.021 | [8] -0.095 | [9] -0.109 | [10] 0.029 | [11] 0.044 | [12] 0.004 | [13] 0.063 | [14] -0.087 | [16] -0.157 | [20] 0.042 | [17] 0.025 | [18] 0.012 | [19] -0.014

O=C(O)c1ccc2c(c1)nc(Nc1cccc(Cl)c1)c1ccncc12 [silmitasertib]
inactive: [1] -0.001 | [2] 0.028 | [3] -0.03 | [4] -0.018 | [5] 0.086 | [6] 0.003 | [7] 0.028 | [8] 0.255 | [9] -0.012 | [10] 0.023 | [11] -0.073 | [12] 0.29 | [13] 0.105 | [14] 0.076 | [15] 0.234 | [16] -0.016 | [17] 0.02 | [18] -0.058 | [19] 0.018

COc1cc(Nc2ncc3c(n2)-c2ccc(Cl)cc2C(c2c(F)cccc2OC)=NC3)ccc1C(=O)O [alisertib]
inactive: [1] 0.103 | [2] -0.006 | [3] -0.057 | [4] -0.079 | [5] -0.013 | [6] 0.014 | [7] -0.045 | [8] -0.021 | [9] 0.057 | [10] -0.05 | [11] -0.092 | [12] -0.004 | [13] 0.028 | [14] 1.14 | [15] -0.286 | [16] -0.082 | [17] -0.021 | [18] -0.028 | [19] -0.058

COc1cc2ncnc(Nc3ccc(F)c(Cl)c3)c2cc1OCCCN1CCOCC1 [gefitinib]
inactive: [1] -0.086 | [2] -0.031 | [3] -0.006 | [4] -0.005 | [5] 0.02 | [6] 0.065 | [7] -0.021 | [8] 0.014 | [9] 0.034 | [10] -0.098 | [11] 0.001 | [12] -0.267 | [13] -0.053 | [14] -0.192 | [15] -0.02 | [16] 0.111 | [17] -0.069 | [18] 0 | [19] 0.034

NCC(=O)Nc1ccc(-n2nc(C(F)(F)F)cc2-c2ccc3c(ccc4ccccc43)c2)cc1
inactive: [1] -0.343 | [2] 0.03 | [3] 0.103 | [4] 0.061 | [5] 0.036 | [6] 0.027 | [7] 0.016 | [8] 0.336 | [9] 0.073 | [10] -0.047 | [11] -0.081 | [12] -0.027 | [13] -0.148 | [14] -0.005 | [16] 0.085 | [20] -0.038 | [17] -0.076 | [18] -0.016 | [19] 0.067

Cn1cncc1[C@@](N)(c1ccc(Cl)cc1)c1ccc2c(c1)c(-c1cccc(Cl)c1)cc(=O)n2C [tipifarnib]
inactive: [1] 0.045 | [2] 0.111 | [3] 0.031 | [4] -0.09 | [5] 0.149 | [6] 0.008 | [7] -0.058 | [8] 0.01 | [9] 0.027 | [10] 0.037 | [11] -0.152 | [12] 0.178 | [13] 0.044 | [14] 0.062 | [16] 0 | [20] -0.204 | [17] 0 | [18] -0.048 | [19] -0.001

CC(C)(O)CC(=O)NCCn1ccc2ncnc(Nc3ccc(Oc4cccc(C(F)(F)F)c4)c(Cl)c3)c21
inactive: [1] 0.034 | [2] -0.104 | [3] -0.019 | [4] 0.015 | [5] 0.065 | [6] 0.04 | [7] -0.016 | [8] -0.01 | [9] 0.084 | [10] 0.028 | [11] -0.122 | [12] 0.086 | [13] -0.002 | [14] 0.1 | [15] -0.018 | [16] -0.018 | [17] 0.101 | [18] -0.078 | [19] -0.012

COC(=O)[C@H](CCSC)NC(=O)c1ccc(NC[C@@H](N)CS)cc1-c1ccccc1
inactive: [1] -0.382 | [2] 0.035 | [3] 0.1 | [4] 0.061 | [5] 0.064 | [6] -0.007 | [7] 0.019 | [8] 0.026 | [9] 0.035 | [10] 0.013 | [11] -0.067 | [12] 0.002 | [13] -0.047 | [14] -0.201 | [16] -0.012 | [20] -0.082 | [17] 0.019 | [18] 0.005 | [19] 0.05

Cc1ccc2c(=O)c3ccccc3n(CCCN)c2c1C
active: [1] -0.476 | [5] -0.432 | [18] -0.285 | [19] -0.399
inactive: [2] -0.017 | [3] -0.095 | [4] 0 | [6] 0.079 | [7] -0.04 | [8] 0.024 | [9] -0.058 | [10] -0.043 | [11] -0.142 | [12] 0.011 | [13] -0.126 | [14] 0.17 | [16] -0.168 | [20] -0.196 | [17] 0.205

Cc1cc(Nc2cc(N3CCN(C)CC3)nc(Sc3ccc(NC(=O)C4CC4)cc3)n2)n[nH]1 [tozasertib]
inactive: [1] 0.022 | [2] 0.008 | [3] -0.076 | [4] -0.084 | [5] 0.01 | [6] 0.009 | [7] -0.039 | [8] -0.043 | [9] -0.033 | [10] 0.057 | [11] -0.07 | [12] -0.116 | [13] 0.202 | [14] 0.049 | [16] 0.041 | [20] -0.138 | [17] 0.078 | [18] -0.064 | [19] -0.029

COc1cc2nc(-c3cc(F)ccc3O)nc(N[C@@H]3CNC[C@H]3C(C)(C)O)c2cc1OC
inactive: [1] -0.018 | [2] 0.048 | [3] 0 | [4] 0.017 | [5] -0.095 | [6] 0.099 | [7] -0.028 | [8] 0.004 | [9] -0.045 | [10] -0.19 | [11] -0.026 | [12] 0.024 | [13] 0.268 | [14] -0.013 | [16] 0.042 | [20] 0.093 | [17] 0.205 | [18] 0.028 | [19] -0.006

— the supplement of paper PMC10849652
